# Tested on: HpdR/P_H16_RS18295 3-hydroxypropanoate biosensor (pEH010)
# Test: relative induction of RFP reporter vs primary effector; higher = stronger activation
# Conditions: inducer concentration 5 mM; 6 h; Cupriavidus necator H16; minimal medium + 0.4% gluconate
# Method: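 Orthogonality screen of 21 primary inducers against 21 transcription factor/inducible promoter–mRFP biosensors in C. necator H16 in minimal medium, robotic 96-well format, 5 mM inducer, 30 °C. OD-normalised RFP fluorescence was read 6 h later and expressed as relative induction (%) = 100 × (FL compound − FL uninduced)/(FL primary inducer − FL uninduced); mean of n=4. Cognate pairs (100% by definition) omitted.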
row,Structure (SMILES),relative induction of RFP reporter [%]
1,N[C@@H](Cc1ccc(O)cc1)C(=O)O [L-tyrosine],-0.292
2,O=C(O)c1ccccc1O [salicylate],0.195
3,O=c1[nH]c(=O)c2nc[nH]c2[nH]1 [xanthine],0.1
4,O=C(O)C(=O)c1ccccc1 [phenylglyoxylate],-0.296
5,O=C(O)c1ccccc1 [benzoate],-0.293
6,Nc1ccccc1C(=O)C[C@H](N)C(=O)O [L-kynurenine],-0.129
7,O=CO [formate],0.0754
8,NCCC(=O)O [β-alanine],0.231
9,CC(=O)C(C)O (stereo unspecified) [acetoin],-0.347
10,O=C(O)C(O)C(O)C(=O)O (stereo unspecified) [tartrate],-0.0938
11,C=C(CC(=O)O)C(=O)O [itaconate],-0.14
12,O=C(O)C1CCCCC1 [cyclohexane-1-carboxylate],-0.461
13,"O=C(O)c1ccc(O)c(O)c1 [3,4-dihydroxybenzoate]",-0.0358
14,OC1OC[C@H](O)[C@H](O)[C@H]1O (mixture of isomers) [L-arabinose],0.017
15,N[C@@H](Cc1ccccc1)C(=O)O [L-phenylalanine],-0.399
16,O=C(O)CS(=O)(=O)O [sulfonatoacetate],-0.0436
